The results in this text go back to PubChem BioAssay AID435003 (Sanford-Burnham Center for Chemical Genomics, 2010).

The campaign covered roughly 330,000 compounds. About 1,700 (0.52%) were called active. No stated cut-off is given here; in the data, active means inhibition above about 50%; inactive means the rest. This excerpt belongs to a sample that is enriched for actives.

This assay in a line: lowers stimulated NF-kB reporter luminescence – cell-based, uHTS, TCR NF-kB activation inhibitor project, primary screen (AID 435003). The settings on record: at 4 µM, stronger effect = higher value; NF-kB luciferase reporter unless noted. (In general: In a reporter assay the amount or activity of a reporter protein is the signal.)
For `CCCCCCCCCCCCn1ccc(=N)cc1`, the inhibition (usually the drop in the measured response relative to a control, in per cent) is 94.2% (active).
The result for `CCOC(=O)C1(Cc2ccc(Cl)cc2)CCN(C(C)CCn2cccn2)CC1` (stereo not given) reads -3.65% (inactive); that for `C[C@]12CCC3C(CC[C@H]4C[C@@H](O)CC[C@]34C)C1CC[C@@H]2O` (stereo not given in full), 10.7% (inactive).
The result for `C[C@]12CC[C@H](O)C[C@H]1CC[C@@H]1C2CC[C@]2(C)[C@@H](C3=CC(=O)OC3)[C@@H](O)C[C@]12O` (stereo not given in full) reads 79.5% [Jurkat, PMA/ionomycin-induced NF-kB luciferase reporter] (active); that for `C[C@]12CCC3C(CC[C@H]4C[C@@H](O)CC[C@]34C)C1C[C@@H](O)[C@H]2O` (stereo not given in full), -3.46% (inactive).
Consider `O=C(c1cc2nc(-c3ccccc3)cc(-c3ccccc3)n2n1)N1CCC2(CC1)OCCO2`, for which the inhibition is -2.97% (inactive).
As to `Cc1nn(Cc2ccccc2Cl)c(Cl)c1C(=O)OC(C(=O)NC(N)=O)C(C)C` (stereo not given), the inhibition was 11.3% (inactive).
The result for `c1ccc(C2NCc3ccccc3-n3cccc32)cc1` (stereo not given) reads 10.4% (inactive).
Consider `Cc1cc(N2C(=O)C3CCCN3C2c2ccc(Cl)c(Cl)c2)no1` (stereo not given), for which the inhibition was -12.8% (inactive).
`O=C(CCNS(=O)(=O)c1ccccc1)Nc1ccc(Cl)cc1C(=O)c1ccccc1`: the inhibition is -5.78% (inactive).
In the case of `CN1CCN(/N=C/c2c[nH]c3ccccc23)CC1` it was -15.1% (inactive); in that of `CNC(=O)O/N=C(\N)Cc1csc2ccc(Cl)cc12`, -0.793% (inactive); in that of `COc1ccccc1C1=NCc2nnc(CSC)n2-c2ccc(Cl)cc21`, -5.97% (inactive).
In the case of `Cc1cc2ccccn2c1C(C[N+](=O)[O-])c1c(F)cccc1Cl` (stereo not given) it was 71.3% (active).
The result for `CN1CCc2cc3c(cc2[C@H]1[C@@H]1OC(=O)c2c1ccc1c2OCO1)OCO3` reads 5.76% [Jurkat, PMA/ionomycin-induced NF-kB luciferase reporter] (inactive); that for `COc1ccc(N2C(=O)/C(=C/c3ccco3)C(=O)NC2=S)cc1`, 1.64% (inactive); that for `O=C(NCC(c1cccnc1)N1CCN(c2ccccc2)CC1)Oc1ccccc1` (stereo not given), 10.4% (inactive).
As to `CCOc1ccc(-c2cc(C)[n+](CCN(CC)CC)c(-c3ccc(OCC)cc3)c2)cc1`, the inhibition was 72.8% (active).
The result for `COC(=O)[C@@H]1C(OC(=O)c2ccccc2)CC2CCC1N2C` (stereo not given in full) reads -16.7% (inactive).
Take `CCN(CC)P(=O)(Oc1cccc(C)c1)N(CC)CC`: the inhibition is 4.24% (inactive).
